We go through 25 compounds from ChEMBL document CHEMBL1157539, “Thousands of chemical starting points for antimalarial lead identification” (Nature, 2010).

In the test the test system is HepG2. The test is described as follows: GSK_TCMDC: Percent inhibition of human HepG2 cell line. Test compounds present at 10uM. It counts as functional.
In turn, `O=C(NCCN1CCOCC1)c1ccc(O)c(-c2cccc(C(F)(F)F)c2)c1` displayed an Inhibition of 0%. In the case of `COc1ccc(CCN(C)CCCCc2ccc(NC(=O)c3cccc4c(=O)c5cc(F)ccc5sc34)cc2)cc1OC`, the Inhibition was 98%. `CC1CC(C)CN(CCCNc2ccc(C(=O)Nc3ccc(C(F)(F)F)cc3)cc2[N+](=O)[O-])C1` (stereo not given) gave an Inhibition of 31%. On to `CCN(CC)CCN(Cc1ccc(-c2ccc(C(F)(F)F)cc2)cc1)C(=O)Cn1c(CCc2c(F)ccc(F)c2F)nc(=O)c2ccccc21.O=C(O)C(O)C(O)C(=O)O`, for which the Inhibition turned out to be 44%. The same measure for `Br.CC(C)Oc1ccc(CCCON2C(=N)N=C(N)NC2(C)C)cc1`: 66%; for `Cc1ccc(Nc2nc(C)cc(N3CCN(CCc4ccccc4)CC3)n2)cc1`: 6%. As for `CCOc1ccc2[nH]c(C)cc(=NN=Cc3ccncc3)c2c1`, the Inhibition was 8%.

Turning to `COc1ccc(Nc2nc(N/N=C/c3ccc(-c4ccc([N+](=O)[O-])cc4)o3)nc(Nc3ccccc3)n2)cc1`, the Inhibition was 0%. The same measure for `Cc1cccc2nc(-c3cccc(-c4cccc(NC(=O)CNC(=O)c5ccc(O)cc5)c4)c3)[nH]c12`: 9%; for `O=C(NCCc1ccccc1)N(Cc1ccccc1-c1cccc(CNC2CCCC2)c1)C1CCN(Cc2ccccc2)CC1.O=C(O)C(F)(F)F`: 31%; for `N#CCCN1CCN(Cc2cccc(-c3ccc(-c4nc5cc(C(F)(F)F)ccc5[nH]4)cc3)c2)CC1.O=C(O)C(F)(F)F`: 23%. `CCOc1ccccc1NC(=O)C(Sc1nc(C)cc(C)c1C#N)c1ccccc1` (stereo not given) displayed an Inhibition of 0%.

`CN(C)CCOc1cc(NC(=O)Nc2ccc(-c3ccccc3)cc2)ccc1I` returned an Inhibition of 9%. Consider `Cc1cccc(-c2nc(Nc3ccncc3)c3ccc([N+](=O)[O-])cc3n2)n1`, for which the Inhibition turned out to be 0%. Regarding `O=C(Nc1ccc(-c2ccc(-c3nc4ccccc4[nH]3)s2)cc1)Nc1ccc(F)c(F)c1F`, the Inhibition was 57%. The same measure for `Cc1cc(NC(=O)c2cccs2)ccc1OC1CCN(Cc2ccccc2)C1.O=C(O)C(F)(F)F` (stereo not given): 7%; for `CC1CN(c2cnn(Cc3ccc(NC(=O)Nc4ccc(-c5ccccc5)cc4)cc3)c(=O)c2Cl)CC(C)N1.O=C(O)C(F)(F)F` (stereo not given): 82%. Compound `O=C(Nc1cccc(-c2cccc(-c3nc4ccccc4[nH]3)c2)c1)Nc1ccc(F)c(F)c1F` came in with an Inhibition of 78%. With `CCNc1cc(C(=O)NC(Cc2ccccc2)C(O)CNC2CCSCC2)cc(N2CCCC2=O)c1` (stereo not given), the Inhibition amounted to 0%. `COc1cc2c(OC)cccc2cc1CNCCCCCCNCc1cc2cccc(OC)c2cc1OC.CS(=O)(=O)O` yielded an Inhibition of 59%. On to `CN(C)Cc1cc2c(O)c(Cc3ccccc3)ccc2o1`, for which the Inhibition turned out to be 3%. With `O=C(C1COc2ccccc2O1)N(CCCn1ccnc1)Cc1csc(-c2ccc(CNCc3ccccc3)cc2)n1.O=C(O)C(F)(F)F` (stereo not given), the Inhibition is listed as 15%. `Cc1cc(=NN=Cc2ccccc2Cl)c2ccccc2[nH]1`: the Inhibition came to 0%. Turning to `Fc1ccc(CNc2nc(-c3ccc(F)c(C(F)(F)F)c3)n(-c3cccc(C(F)(F)F)c3)n2)cc1`, the Inhibition came out at 0%. In turn, `Cc1cc(N[C@@H](CC(C)C)C(=O)NCCc2ccccc2)nc(NCCc2cccs2)n1.O=C(O)C(F)(F)F` came in with an Inhibition of 0%.
